# Source: PubChem BioAssay AID1159580 (chemical genetic matrix, 2015)
# About 2,000 (36%) of roughly 5,500 compounds were called active. Not shown: some 18% with an inconclusive outcome. This is one part of the list. A number with no mark means an inactive call. No stated cut-off is given here; in the data, active means normalized growth mostly below about 0.91 (no sharp cut-off); inconclusive means no clear call, values can overlap the other calls; inactive means mostly above about 0.92.
# Assay: chemical genetic growth profiling, strain panel (AID 1159580);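 further: tested at 20 µM; growth read once vehicle control cultures reached saturation at 30 °C; 1 = growth at the plate median or of vehicle wells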
# Details: growth OD
compound,measurement,setting,value
COc1ccc(C(=O)c2ccccc2)c(O)c1,normalized growth,"S. cerevisiae deletion strains, locus YJR075W, strain HOC1, stronger effect = lower value",0.848 (active)
same,normalized growth,"S. cerevisiae deletion strains, locus YKL009W, strain mrt4, stronger effect = lower value",0.835 (active)
same,normalized growth,"S. cerevisiae deletion strains, locus YKL068W, stronger effect = lower value",0.91 (active)
same,normalized growth,"S. cerevisiae deletion strains, locus YKL085W, strain MDH1 (second series), stronger effect = lower value",0.895 (active)
same,normalized growth,"S. cerevisiae deletion strains, locus YKL085W, strain MDH1, stronger effect = lower value",0.895 (active)
same,normalized growth,"S. cerevisiae deletion strains, locus YKL160W, strain elf1, stronger effect = lower value",0.764 (active)
same,normalized growth,"S. cerevisiae deletion strains, locus YKL190W, strain CNB1, stronger effect = lower value",0.913 (active)
same,normalized growth,"S. cerevisiae deletion strains, locus YKR001C, strain vps1, stronger effect = lower value",0.553 (active)
same,normalized growth,"S. cerevisiae deletion strains, locus YKR026C, strain gcn3, stronger effect = lower value",0.804 (active)
same,normalized growth,"S. cerevisiae deletion strains, locus YKR091W, strain srl3, stronger effect = lower value",0.874 (active)
same,normalized growth,"S. cerevisiae deletion strains, locus YLL001W, strain dnm1, stronger effect = lower value",0.734 (active)
same,normalized growth,"S. cerevisiae deletion strains, locus YLL026W, stronger effect = lower value",0.841 (active)
same,normalized growth,"S. cerevisiae deletion strains, locus YLL041C, strain sdh2, stronger effect = lower value",0.861 (active)
same,normalized growth,"S. cerevisiae deletion strains, locus YLR027C, strain aat2, stronger effect = lower value",0.807 (active)
same,normalized growth,"S. cerevisiae deletion strains, locus YLR039C, strain RIC1, stronger effect = lower value",0.441 (active)
same,normalized growth,"S. cerevisiae deletion strains, locus YLR058C, strain SHM2, stronger effect = lower value",0.945
same,normalized growth,"S. cerevisiae deletion strains, locus YLR102C, strain apc9, stronger effect = lower value",0.906 (active)
same,normalized growth,"S. cerevisiae deletion strains, locus YLR113W, strain HOG1, stronger effect = lower value",0.836 (active)
same,normalized growth,"S. cerevisiae deletion strains, locus YLR221C, strain rsa3, stronger effect = lower value",0.74 (active)
same,normalized growth,"S. cerevisiae deletion strains, locus YLR258W, strain gsy2, stronger effect = lower value",0.815 (active)
same,normalized growth,"S. cerevisiae deletion strains, locus YLR262C, strain YPT6 (second series), stronger effect = lower value",0.408 (active)
same,normalized growth,"S. cerevisiae deletion strains, locus YLR262C, strain YPT6, stronger effect = lower value",0.526 (active)
same,normalized growth,"S. cerevisiae deletion strains, locus YLR268W, strain sec22, stronger effect = lower value",0.917
same,normalized growth,"S. cerevisiae deletion strains, locus YLR320W, strain mms22, stronger effect = lower value",0.542 (active)
same,normalized growth,"S. cerevisiae deletion strains, locus YLR330W, strain CHS5, stronger effect = lower value",0.916 (active)
same,normalized growth,"S. cerevisiae deletion strains, locus YLR342W, strain FKS1 (second series), stronger effect = lower value",0.763 (active)
same,normalized growth,"S. cerevisiae deletion strains, locus YLR342W, strain FKS1, stronger effect = lower value",0.815 (active)
same,normalized growth,"S. cerevisiae deletion strains, locus YLR357W, strain rsc2, stronger effect = lower value",0.857
same,normalized growth,"S. cerevisiae deletion strains, locus YLR370C, strain arc18, stronger effect = lower value",0.77 (active)
same,normalized growth,"S. cerevisiae deletion strains, locus YLR371W, strain rom2, stronger effect = lower value",0.918
same,normalized growth,"S. cerevisiae deletion strains, locus YLR384C, strain iki3, stronger effect = lower value",0.843 (active)
same,normalized growth,"S. cerevisiae deletion strains, locus YLR418C, strain cdc73, stronger effect = lower value",0.625 (active)
same,normalized growth,"S. cerevisiae deletion strains, locus YML016C, strain PPZ1, stronger effect = lower value",0.932
same,normalized growth,"S. cerevisiae deletion strains, locus YML032C, strain rad52, stronger effect = lower value",0.871 (active)
same,normalized growth,"S. cerevisiae deletion strains, locus YML120C, strain ndi1, stronger effect = lower value",0.762 (active)
same,normalized growth,"S. cerevisiae deletion strains, locus YML124C, strain tub3, stronger effect = lower value",0.899 (active)
same,normalized growth,"S. cerevisiae deletion strains, locus YMR058W, strain fet3, stronger effect = lower value",0.732 (active)
same,normalized growth,"S. cerevisiae deletion strains, locus YMR078C, strain ctf18, stronger effect = lower value",0.876 (active)
same,normalized growth,"S. cerevisiae deletion strains, locus YMR125W, strain sto1, stronger effect = lower value",0.825 (active)
same,normalized growth,"S. cerevisiae deletion strains, locus YMR129W, stronger effect = lower value",0.856 (active)
same,normalized growth,"S. cerevisiae deletion strains, locus YMR205C, strain PFK2, stronger effect = lower value",0.567 (active)
same,normalized growth,"S. cerevisiae deletion strains, locus YMR223W, strain ubp8, stronger effect = lower value",0.774 (active)
same,normalized growth,"S. cerevisiae deletion strains, locus YMR231W, strain pep5, stronger effect = lower value",0.877 (active)
same,normalized growth,"S. cerevisiae deletion strains, locus YMR263W, strain SAP30, stronger effect = lower value",0.878 (active)
same,normalized growth,"S. cerevisiae deletion strains, locus YMR307W, strain GAS1, stronger effect = lower value",0.62
same,normalized growth,"S. cerevisiae deletion strains, locus YNL067W, strain RPL9B, stronger effect = lower value",0.889
same,normalized growth,"S. cerevisiae deletion strains, locus YNL071W, strain lat1, stronger effect = lower value",0.538 (active)
same,normalized growth,"S. cerevisiae deletion strains, locus YNL128W, strain TEP1, stronger effect = lower value",0.934
same,normalized growth,"S. cerevisiae deletion strains, locus YNL153C, strain GIM3, stronger effect = lower value",0.937
same,normalized growth,"S. cerevisiae deletion strains, locus YNL183C, strain NPR1, stronger effect = lower value",0.851
same,normalized growth,"S. cerevisiae deletion strains, locus YNL209W, strain ssb2, stronger effect = lower value",0.906 (active)
same,normalized growth,"S. cerevisiae deletion strains, locus YNL233W, strain BNI4, stronger effect = lower value",0.833 (active)
same,normalized growth,"S. cerevisiae deletion strains, locus YNL248C, strain rpa49, stronger effect = lower value",0.639 (active)
same,normalized growth,"S. cerevisiae deletion strains, locus YNL250W, strain rad50, stronger effect = lower value",0.915
same,normalized growth,"S. cerevisiae deletion strains, locus YNL271C, strain bni1, stronger effect = lower value",0.882 (active)
same,normalized growth,"S. cerevisiae deletion strains, locus YNL298W, strain CLA4, stronger effect = lower value",0.859 (active)
same,normalized growth,"S. cerevisiae deletion strains, locus YNL307C, strain MCK1, stronger effect = lower value",0.538 (active)
same,normalized growth,"S. cerevisiae deletion strains, locus YNL322C, strain KRE1 (second series), stronger effect = lower value",0.862 (active)
same,normalized growth,"S. cerevisiae deletion strains, locus YNL322C, strain KRE1, stronger effect = lower value",0.93
same,normalized growth,"S. cerevisiae deletion strains, locus YNR049C, strain mso1, stronger effect = lower value",0.838 (active)
same,normalized growth,"S. cerevisiae deletion strains, locus YNR052C, strain pop2, stronger effect = lower value",0.923
same,normalized growth,"S. cerevisiae deletion strains, locus YOL006C, strain TOP1, stronger effect = lower value",0.474 (active)
same,normalized growth,"S. cerevisiae deletion strains, locus YOL012C, strain htz1",1.24
same,normalized growth,"S. cerevisiae deletion strains, locus YOL147C, strain pex11, stronger effect = lower value",0.846 (active)
same,normalized growth,"S. cerevisiae deletion strains, locus YOR001W, strain rrp6, stronger effect = lower value",0.712 (active)
same,normalized growth,"S. cerevisiae deletion strains, locus YOR061W, strain CKA2, stronger effect = lower value",0.936
same,normalized growth,"S. cerevisiae deletion strains, locus YOR069W, strain VPS5, stronger effect = lower value",0.959
same,normalized growth,"S. cerevisiae deletion strains, locus YOR070C, strain gyp1, stronger effect = lower value",0.857 (active)
same,normalized growth,"S. cerevisiae deletion strains, locus YOR080W, strain dia2, stronger effect = lower value",0.867 (active)
same,normalized growth,"S. cerevisiae deletion strains, locus YOR083W, strain WHI5, stronger effect = lower value",0.73 (active)
same,normalized growth,"S. cerevisiae deletion strains, locus YOR106W, strain vam3, stronger effect = lower value",0.682 (active)
same,normalized growth,"S. cerevisiae deletion strains, locus YOR136W, strain idh2, stronger effect = lower value",0.912 (active)
same,normalized growth,"S. cerevisiae deletion strains, locus YOR144C, strain elg1, stronger effect = lower value",0.897 (active)
same,normalized growth,"S. cerevisiae deletion strains, locus YOR184W, strain ser1, stronger effect = lower value",0.476 (active)
same,normalized growth,"S. cerevisiae deletion strains, locus YOR231W, strain MKK1, stronger effect = lower value",0.878
same,normalized growth,"S. cerevisiae deletion strains, locus YOR265W, strain rbl2, stronger effect = lower value",0.845 (active)
same,normalized growth,"S. cerevisiae deletion strains, locus YOR270C, strain vph1, stronger effect = lower value",0.419 (active)
same,normalized growth,"S. cerevisiae deletion strains, locus YOR290C, strain snf2, stronger effect = lower value",0.784 (active)
same,normalized growth,"S. cerevisiae deletion strains, locus YOR316C, strain cot1, stronger effect = lower value",0.903 (active)
same,normalized growth,"S. cerevisiae deletion strains, locus YPL051W, strain arl3, stronger effect = lower value",0.647 (active)
same,normalized growth,"S. cerevisiae deletion strains, locus YPL055C, strain LGE1, stronger effect = lower value",0.773
same,normalized growth,"S. cerevisiae deletion strains, locus YPL078C, strain atp4, stronger effect = lower value",0.599 (active)
same,normalized growth,"S. cerevisiae deletion strains, locus YPL106C, strain sse1, stronger effect = lower value",0.845 (active)
same,normalized growth,"S. cerevisiae deletion strains, locus YPL240C, strain hsp82, stronger effect = lower value",0.858 (active)
same,normalized growth,"S. cerevisiae deletion strains, locus YPL241C, strain CIN2, stronger effect = lower value",0.94
same,normalized growth,"S. cerevisiae deletion strains, locus YPL256C, strain CLN2, stronger effect = lower value",0.818 (active)
same,normalized growth,"S. cerevisiae deletion strains, locus YPR119W, strain clb2, stronger effect = lower value",0.888 (active)
same,normalized growth,"S. cerevisiae deletion strains, locus YPR141C, strain kar3, stronger effect = lower value",0.892 (active)
same,normalized growth,"S. cerevisiae deletion strains, locus YPR163C, strain tif3, stronger effect = lower value",0.844 (active)
same,normalized growth,"S. cerevisiae deletion strains, locus YPR167C, strain met16, stronger effect = lower value",0.898 (active)
same,normalized growth,"S. cerevisiae deletion strains, strain wtn01, stronger effect = lower value",0.872 (active)
same,normalized growth,"S. cerevisiae strains, strain wild type, stronger effect = lower value",0.911
